What follows are molecules tested on Vero E6 infected with SARS-CoV-2 (assay: morphology score (similarity to uninfected cells); higher = more like uninfected cells). Settings: 24 h.

Row | SMILES | morphology score
1 | NNc1nncc2ccccc12 [hydralazine] (10 µM) | -0.0789
2 | COc1ccc(CCN)cc1OC [homoveratrylamine] (10 µM) | -0.0152
3 | NC(=O)Nc1sc(-c2ccc(F)cc2)cc1C(N)=O (0.833333 µM) | 0.0683
4 | O=C(O)CC[C@H]1CC[C@@](c2cc(F)ccc2F)(S(=O)(=O)c2ccc(Cl)cc2)CC1 (10 µM) | 0.0148
5 | CC1=C(C(=O)Nc2cc3cn[nH]c3cc2F)C(c2ccc(C(F)(F)F)cc2)CC(=O)N1 (stereo not given) (10 µM) | 0.426
6 | c1ccc2c(-c3cnn4cc(-c5ccc(N6CCNCC6)cc5)cnc34)ccnc2c1 (10 µM) | -0.0877
7 | C[C@@H](CN(C)C)CN1c2ccccc2Sc2ccccc21 (racemic) [alimemazine] (0.833333 µM) | -0.144
8 | CC(=O)/N=c1/sc(S(N)(=O)=O)nn1C [methazolamide] (10 µM) | -0.0286
9 | C[C@H](Cn1cnc2c(N)ncnc21)OCP(=O)(O)O [tenofovir] (10 µM) | -0.0359
10 | COc1cccc(-c2ccc(NC(=O)C3=C(C(=O)O)CCC3)c(F)c2)c1 (10 µM) | 0.159
11 | CCc1cccc(CC)c1NC(=O)c1nn(C)c2c1CCc1cnc(Nc3ccc(C(=O)NC4CCN(C)CC4)cc3OC(F)(F)F)nc1-2 (10 µM) | -0.0668
12 | Clc1ccc(COC(Cn2ccnc2)c2ccc(Cl)cc2Cl)cc1 (stereo not given) [econazole] (10 µM) | -0.225
13 | C[C@H](N/C(=N/C#N)Nc1cccc2ncccc12)c1ccccc1 (10 µM) | 0.0952
14 | CN(C)CCOc1cc(-c2cn[nH]c2)ccc1NC(=O)C1COc2ccccc2O1 (stereo not given) (0.833333 µM) | 0.294
15 | CN[C@H]1CC[C@@H](c2ccc(Cl)c(Cl)c2)c2ccccc21 (0.833333 µM) | 0.143
16 | CC(C)(C)c1cc(C(C)(C)C)c2c(c1)C(O)(C(F)(F)F)C(=O)O2 (racemic) (10 µM) | 0.239
17 | CC[N+](C)(CC)CCOC(=O)C1c2ccccc2Oc2ccccc21 [methantheline] (10 µM) | 0.0949
18 | Cc1ccc(C(=O)Nc2ccc(Oc3cc4cnn(C)c4cc3-c3cn[nH]c3)c(F)c2)c(=O)n1-c1ccc(F)cc1 (0.833333 µM) | 0.172
19 | CN(C)CCCCC(=O)Nc1ccc(NC(=S)NC(=O)c2ccc(C(C)(C)C)cc2)cc1 [tenovin-6] (0.833333 µM) | -0.102
20 | C[C@@H](CN)CC(=O)O [3-methyl-GABA] (10 µM) | 0.0225
21 | OCCn1cc(-c2cnc3nnn(Cc4ccc5ncccc5c4)c3n2)cn1 (10 µM) | -0.0332
22 | Cc1c(O)cccc1C(=O)N[C@@H](CSc1ccccc1)[C@H](O)CN1C[C@H]2CCCC[C@H]2C[C@H]1C(=O)NC(C)(C)C [nelfinavir] (10 µM) | 0.722
23 | C[C@H](N)C(=O)O [L-alanine] (10 µM) | -0.118
24 | CCNC1=Nc2ccc(Cl)cc2C(C)(c2ccccc2)O1 (stereo not given) [etifoxine] (10 µM) | 0.159
25 | C[C@]12CC[C@H](O)C[C@H]1CC[C@@H]1[C@@H]2CC[C@]2(C)[C@@H](c3ccc(=O)oc3)C[C@H]3O[C@]132 [resibufogenin] (10 µM) | -0.241
26 | COc1ccc(-c2cc(=S)ss2)cc1 [anethole-trithione] (10 µM) | 0.0605
27 | CCC(=O)NC[C@@H]1C[C@H]1c1cccc2c1CCO2 [tasimelteon] (10 µM) | 0.169
28 | O=C1NC(=O)/C(=C/c2cccc(C(F)(F)F)c2)S1 (10 µM) | 0.00293
29 | CC(O)CC(=O)O (stereo not drawn) [beta-hydroxybutyrate] (10 µM) | -0.0603
30 | CC[N+](C)(CC)CCOC(=O)C(O)(c1ccccc1)C1CCCCC1 (stereo not given) [oxyphenonium] (10 µM) | 0.00163

Each molecule was assayed on Vero E6 infected with SARS-CoV-2 (assay: SARS-CoV-2 infection rate relative to infected DMSO; higher = more infection, active = 60 or less). Settings: 24 h.

Row | SMILES | SARS-CoV-2 infection rate
31 | COc1ccc2cccc(CCNC(C)=O)c2c1 [agomelatine] (10 µM) | 114% (inactive)
32 | CN[C@H]1C(=O)N[C@@H]2Cc3ccc(cc3)Oc3cc4cc(c3O[C@@H]3O[C@H](C(=O)O)[C@@H](O)[C@H](O)[C@H]3NC(=O)CCCCCCCCC(C)C)Oc3ccc(cc3Cl)[C@@H](O)[C@@H]3NC(=O)[C@H](NC(=O)[C@@H]4NC(=O)[C@@H](NC2=O)c2cc(cc(O)c2Cl)Oc2cc1ccc2O)c1ccc(O)c(c1)-c1c(O[C@H]2O[C@H](CO)[C@@H](O)[C@H](O)[C@@H]2O)cc(O)cc1[C@@H](C(=O)NCCCN(C)C)NC3=O [dalbavancin] (10 µM) | 113% (inactive)
33 | O=C(CCCCC(=O)Nc1c(I)cc(I)c(C(=O)O)c1I)Nc1c(I)cc(I)c(C(=O)O)c1I [iodipamide] (10 µM) | 93% (inactive)
34 | COc1cccc([C@H](O)C2CCN(CCc3ccc(F)cc3)CC2)c1OC [volinanserin] (10 µM) | 110% (inactive)
35 | CCCN[C@@H]1CCc2c(OC)cccc2[C@@H]1C (10 µM) | 100% (inactive)
36 | NC(N)=Nc1nc(CSCCN/C=N/S(=O)(=O)c2ccc(Br)cc2)cs1 [ebrotidine] (10 µM) | 97% (inactive)
37 | O=c1cc(-c2ccc(O)c(O)c2)oc2cc(O)cc(O)c12 [luteolin] (10 µM) | 110% (inactive)
38 | COc1ccc(C(=O)/C(Cc2cc(OC)c(OC)c(OC)c2)=C(\C(=O)O)c2ccc3c(c2)OCO3)cc1 (10 µM) | 69% (inactive)
39 | C[Se]C[C@H](N)C(=O)O [Se-methylselenocysteine] (10 µM) | 102% (inactive)
40 | CN(C)Cc1ccc(S(=O)(=O)n2ccc(/C=C/C(=O)NO)c2)cc1 [resminostat] (0.833333 µM) | 116% (inactive)
41 | NNc1nncc2ccccc12 [hydralazine] (10 µM) | 104% (inactive)
42 | COc1ccc(CCN)cc1OC [homoveratrylamine] (10 µM) | 118% (inactive)
43 | NC(=O)Nc1sc(-c2ccc(F)cc2)cc1C(N)=O (0.833333 µM) | 95.5% (inactive)
44 | O=C(O)CC[C@H]1CC[C@@](c2cc(F)ccc2F)(S(=O)(=O)c2ccc(Cl)cc2)CC1 (10 µM) | 110% (inactive)
45 | CC1=C(C(=O)Nc2cc3cn[nH]c3cc2F)C(c2ccc(C(F)(F)F)cc2)CC(=O)N1 (stereo not given) (10 µM) | 99% (inactive)
46 | c1ccc2c(-c3cnn4cc(-c5ccc(N6CCNCC6)cc5)cnc34)ccnc2c1 (10 µM) | 108% (inactive)
47 | C[C@@H](CN(C)C)CN1c2ccccc2Sc2ccccc21 (racemic) [alimemazine] (0.833333 µM) | 105% (inactive)
48 | CC(=O)/N=c1/sc(S(N)(=O)=O)nn1C [methazolamide] (10 µM) | 105% (inactive)
49 | C[C@H](Cn1cnc2c(N)ncnc21)OCP(=O)(O)O [tenofovir] (10 µM) | 105% (inactive)
50 | COc1cccc(-c2ccc(NC(=O)C3=C(C(=O)O)CCC3)c(F)c2)c1 (10 µM) | 94.5% (inactive)

Row | SMILES | SARS-CoV-2 infection rate
51 | CCc1cccc(CC)c1NC(=O)c1nn(C)c2c1CCc1cnc(Nc3ccc(C(=O)NC4CCN(C)CC4)cc3OC(F)(F)F)nc1-2 (10 µM) | 111% (inactive)
52 | Clc1ccc(COC(Cn2ccnc2)c2ccc(Cl)cc2Cl)cc1 (stereo not given) [econazole] (10 µM) | 101% (inactive)
53 | C[C@H](N/C(=N/C#N)Nc1cccc2ncccc12)c1ccccc1 (10 µM) | 98.5% (inactive)
54 | CN(C)CCOc1cc(-c2cn[nH]c2)ccc1NC(=O)C1COc2ccccc2O1 (stereo not given) (0.833333 µM) | 76.5% (inactive)
55 | CN[C@H]1CC[C@@H](c2ccc(Cl)c(Cl)c2)c2ccccc21 (0.833333 µM) | 89.5% (inactive)
56 | CC(C)(C)c1cc(C(C)(C)C)c2c(c1)C(O)(C(F)(F)F)C(=O)O2 (racemic) (10 µM) | 95.5% (inactive)
57 | CC[N+](C)(CC)CCOC(=O)C1c2ccccc2Oc2ccccc21 [methantheline] (10 µM) | 106% (inactive)
58 | Cc1ccc(C(=O)Nc2ccc(Oc3cc4cnn(C)c4cc3-c3cn[nH]c3)c(F)c2)c(=O)n1-c1ccc(F)cc1 (0.833333 µM) | 106% (inactive)
59 | CN(C)CCCCC(=O)Nc1ccc(NC(=S)NC(=O)c2ccc(C(C)(C)C)cc2)cc1 [tenovin-6] (0.833333 µM) | 86% (inactive)
60 | C[C@@H](CN)CC(=O)O [3-methyl-GABA] (10 µM) | 102% (inactive)
61 | OCCn1cc(-c2cnc3nnn(Cc4ccc5ncccc5c4)c3n2)cn1 (10 µM) | 99% (inactive)
62 | Cc1c(O)cccc1C(=O)N[C@@H](CSc1ccccc1)[C@H](O)CN1C[C@H]2CCCC[C@H]2C[C@H]1C(=O)NC(C)(C)C [nelfinavir] (10 µM) | 47.5% (active)
63 | C[C@H](N)C(=O)O [L-alanine] (10 µM) | 111% (inactive)
64 | CCNC1=Nc2ccc(Cl)cc2C(C)(c2ccccc2)O1 (stereo not given) [etifoxine] (10 µM) | 106% (inactive)
65 | C[C@]12CC[C@H](O)C[C@H]1CC[C@@H]1[C@@H]2CC[C@]2(C)[C@@H](c3ccc(=O)oc3)C[C@H]3O[C@]132 [resibufogenin] (10 µM) | 110% (inactive)
66 | COc1ccc(-c2cc(=S)ss2)cc1 [anethole-trithione] (10 µM) | 104% (inactive)
67 | CCC(=O)NC[C@@H]1C[C@H]1c1cccc2c1CCO2 [tasimelteon] (10 µM) | 98.5% (inactive)
68 | O=C1NC(=O)/C(=C/c2cccc(C(F)(F)F)c2)S1 (10 µM) | 106% (inactive)
69 | CC(O)CC(=O)O (stereo not drawn) [beta-hydroxybutyrate] (10 µM) | 116% (inactive)
70 | CC[N+](C)(CC)CCOC(=O)C(O)(c1ccccc1)C1CCCCC1 (stereo not given) [oxyphenonium] (10 µM) | 102% (inactive)

Source: the supplement of paper PMC13380429
